This is a sample that favours compounds with a hit; in the whole collection about 3.3% have one here.
Vaccinia mCherry – inhibitors of vaccinia virus infection (mCherry reporter signal). Vaccinia virus mCherry reporter infection, fluorescence. AID 720579. Potency, µM (highest dose often 36.5 µM), actives largely listed as inhibitors. 310,000 tested, 0.63% active; calls by dose curve; tested in A549 cells; further: nearly all actives have a fitted effect of over 35% in size
VACV Venus inh – vaccinia inhibition (Venus reporter); Potency, µM (series often up to 36.5 µM), hits mostly inhibitors; AID 720580; 330,000 tested, 0.46% active; Vaccinia virus Venus reporter expression, fluorescence; calls by dose curve; tested in A549 cells; further: nearly all actives have a fitted effect of over 30% in size
HCV inhibitor – HCV inhibition; 340,000 tested, 3.4% active; Potency, µM (top dose mostly 41.8 µM), most hits filed as inhibitors; Huh7.5.1 HCVcc-Cre infection, luciferase reporter, 44 h; active means well fitted inhibition curve with a large enough effect; inconclusive means small, poorly fitted or top-dose-only effect, or another doubt; inactive means no such curve, though single readings can be large or run the other way
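Cells (1,000/well) were plated 4 h before compound, then infected with HCVcc-Cre virus (~0.5 moi). After 44 h further culture, infection was read as luciferase luminescence following a 15 min substrate incubation at room temperature.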
Large screens that a line does not name were inactive.

Cc1ccc(C(=O)NCCc2nnc3n2CCN(Cc2ccc4ccccc4c2)CC3)c(C)c1	none (no result: HCV inhibitor)
O=c1[nH]c2ccc(S(=O)(=O)Nc3ccccc3O)cc2[nH]1	Vaccinia mCherry inconclusive
COC(=O)c1cc(COC(=O)CNC(=O)c2ccc(Br)cc2)oc1C	none
Cc1cn2cc(CNC(=O)CN3Cc4ccccc4OC(c4ccccc4F)C3)nc2s1 (stereo not drawn)	none (no result: HCV inhibitor)
O=C(c1ccccc1)c1nn(-c2ccccc2)c(=O)cc1C(F)(F)F	HCV inhibitor inconclusive (no result: Vaccinia mCherry)
CCc1nc2ccc(C(=O)NCCN3CCNC3=O)cn2c1N(CC)CCOC	none (no result: HCV inhibitor)
Cc1oc2c(O)c(O)ccc2c(=O)c1-c1cnn(-c2ccccc2)c1	none (no result: Vaccinia mCherry, VACV Venus inh)
O=C(c1cnc(Cl)c(Cl)c1)N1CCN(S(=O)(=O)c2ccc3ccccc3c2)CC1	HCV inhibitor 11.2µM
CCOc1ccccc1CNC(=O)c1ccc2nc(CCc3ccccc3)oc2c1	Vaccinia mCherry inconclusive (no result: HCV inhibitor)
COc1ccccc1C#Cc1ccc2c(=O)c3ccccc3n(C)c2c1	VACV Venus inh inconclusive
COc1ccc(-c2nc3ccc(C(=O)NCC(OC)OC)cc3nc2-c2ccc(OC)cc2)cc1	HCV inhibitor inconclusive
COc1ccc(/C=N\NC(=O)c2ccccc2Cl)cc1COc1c(F)c(F)c(F)c(F)c1F	Vaccinia mCherry inconclusive, VACV Venus inh inconclusive, HCV inhibitor 2.24µM
O=C(Nc1cc(Oc2ccc(Cl)cc2)cc([N+](=O)[O-])c1)c1ccco1	HCV inhibitor 10µM
CC(C)Cc1nc(SCC(=O)N2CCOCC2)c2c(=O)n(C)c(=O)n(C)c2n1	none (no result: Vaccinia mCherry, VACV Venus inh)
CCOCc1c(C(=O)NC2=Nc3ccccc3NC(CC)=C2C(=O)OCC)oc2ccccc12	HCV inhibitor inconclusive
C=C(C)CSc1nc2sc3c(c2c(=O)n1-c1ccccc1)CCN(C)C3	VACV Venus inh inconclusive, HCV inhibitor inconclusive
Nc1c2c(nc3ccccc13)N(c1ccccc1)CC2	Vaccinia mCherry inconclusive, HCV inhibitor inconclusive
COc1ccc(CC(=O)Nc2ccc(-c3nnc(-c4ccccc4)o3)cc2)cc1OC	none
O=C(Nc1cccc(-c2nnc(-c3ccccc3)o2)c1)C1CC1	HCV inhibitor 14.1µM
O=[N+]([O-])c1cccc(NC(=S)NCCc2ccccc2)c1	Vaccinia mCherry inconclusive, HCV inhibitor 13µM
CN(c1ccc(OCC(=O)N2CCCCC2)cc1)S(=O)(=O)c1cccs1	none
CNc1ccc(Br)cc(C(=O)/C=C/c2ccc3c(c2)OCO3)c1=O	none (no result: Vaccinia mCherry)
C/C(=N\NC(=O)c1cc(-c2cccnc2)nc2ccccc12)c1ccccc1O	Vaccinia mCherry inconclusive, VACV Venus inh inconclusive, HCV inhibitor 4µM
COc1ccc(CC(=O)Nc2cccc(-c3nnc(-c4ccccc4)o3)c2)cc1OC	Vaccinia mCherry 11.2µM, VACV Venus inh inconclusive, HCV inhibitor 6.31µM
CCOc1ccc(C(=O)c2ccncc2)cc1	none
O=[N+]([O-])c1cc(/C=N/Nc2nc3ccccc3[nH]2)c(O)cc1O	Vaccinia mCherry 2.82µM, VACV Venus inh inconclusive, HCV inhibitor inconclusive
CCCCOc1ccc(Br)cc1/C(C)=N/NC1=NCCN1	VACV Venus inh 6.3µM, HCV inhibitor 3.2µM (no result: Vaccinia mCherry)
COc1ccc(NS(=O)(=O)c2cc3c4c(c2)CCN4C(=O)CC3)cc1OC	none
CN(c1ccccc1)S(=O)(=O)c1cccc(NC(=O)Cn2cnc3ccccc3c2=O)c1	VACV Venus inh inconclusive, HCV inhibitor 2.8µM (no result: Vaccinia mCherry)
CN=c1sc(C(=O)Nc2ccccc2)c(C)n1C	none
COc1ccc(-n2c(C)cc(/C=C3/SC(=S)N(C)C3=O)c2C)cc1	none
O=C(c1ccccc1)c1nn(-c2ccc(Cl)cc2)c(=O)cc1C(F)(F)F	Vaccinia mCherry inconclusive, HCV inhibitor 6.31µM
CCN(C(=O)CSc1nc2ccccc2n1CC(=O)N(C)C1CCCCC1)c1ccccc1	none (no result: HCV inhibitor)
COc1ccc(C)cc1Nc1n[n+](-c2ccccc2)c(-c2cc(OC)c(OC)cc2Br)s1	VACV Venus inh inconclusive
S=C(NCCCc1cnc[nH]1)NCCCN(Cc1ccc(Cl)cc1)c1ncc(Br)cn1	VACV Venus inh inconclusive (no result: HCV inhibitor)
Cc1nc2c([nH]c3ccc(Br)cc32)s1	HCV inhibitor 10µM
Cc1ccc2c(CC(=O)Nc3c(C(=O)c4ccc(F)cc4)oc4ccccc34)coc2c1C	none (no result: HCV inhibitor)
CN(Cc1ccc2c(c1)OCCO2)C(=O)CN1C(=O)NC2(CCCCC2)C1=O	none (no result: Vaccinia mCherry, VACV Venus inh)
Cc1ccc(OCC(=O)Nc2cc(-c3nc4cc(Cl)ccc4o3)ccc2C)c(C)c1	none (no result: HCV inhibitor)
COc1ccc(CNC(=O)c2ccc3nc(CCc4ccccc4)oc3c2)c(OC)c1	none (no result: HCV inhibitor)
CCN(CC)CCCN1CC(O)=C(c2nc3ccccc3s2)C1=N	HCV inhibitor 11.2µM (no result: Vaccinia mCherry)
CCCCNC(=O)C1CCC(CNc2nc(=S)[nH]c3ccccc23)CC1 (stereo not drawn)	none
COc1ccc(C(=O)NCC2(c3ccc(OC)c(OC)c3)CCCC2)c(OC)c1	HCV inhibitor 14.1µM (no result: Vaccinia mCherry, VACV Venus inh)
O=c1[nH]/c(=C/c2ccc3c(c2)OCO3)c(=O)[nH]/c1=C\c1ccc2c(c1)OCO2	none (no result: HCV inhibitor)
COC(=O)c1ccc(NC(=S)NCCc2cccc(C)c2)cc1	HCV inhibitor 22µM (no result: Vaccinia mCherry, VACV Venus inh)
CCC(C)(C)C1CCC2(CC1)NC(=O)N(CC(=O)Nc1nc(-c3ccc(C)cc3)cs1)C2=O (stereo not drawn)	none (no result: Vaccinia mCherry)
CCc1nn(CC(=O)NCCc2ccc(Cl)cc2)c(=O)c2cc3ccccc3n12	none (no result: HCV inhibitor)
CSc1nc2ncc3c(n2n1)CC1c2ccccc2CCN1C3=O (stereo not drawn)	none (no result: Vaccinia mCherry, VACV Venus inh)
Cc1c(O)c(O)cc2c1CC=C1[C@]3(C)CC[C@]4(C)CC[C@@](C)(C(=O)O)CC4[C@]3(C)CC[C@]12C (stereo partly drawn)	none (no result: HCV inhibitor)
CCc1c(-c2ccccc2)nc2ccccc2c1C(=O)NC(C)c1ccccc1 (stereo not drawn)	none (no result: HCV inhibitor)
C=C(C)COc1ccc2c(CC)cc(=O)oc2c1C	HCV inhibitor 11.2µM
C[C@]12CCC3C(CC[C@H]4C[C@H](O)CC[C@]34C)C1C[C@@H](O)[C@@H]2O (stereo partly drawn)	none
COc1ccc(/C(C)=N/NC(=O)c2cc(-c3cccnc3)nc3ccccc23)cc1	none
CCn1c(=O)c2cc(C(=O)N(CCN(C)C)Cc3ccccc3)sc2c2ccccc21	Vaccinia mCherry inconclusive (no result: HCV inhibitor)
CCCCCn1c(CN2CCN(c3ccc(OC)cc3)CC2)nc2c1c(=O)[nH]c(=O)n2C	none (no result: HCV inhibitor)
CCOc1cc(C(=O)OCc2ccc([N+](=O)[O-])cc2)ccc1OCC(=O)N1CCOCC1	none
CCOC(=O)c1ccc(N2C(=O)c3n[nH]c(-c4cccs4)c3C2c2ccc(OC)cc2OC)cc1 (stereo not drawn)	Vaccinia mCherry 12.6µM, VACV Venus inh inconclusive (no result: HCV inhibitor)
CC(=O)Nc1cccc(-c2nnc(-c3ccccc3)o2)c1	none
CCOC(=O)CSc1nc2cc(OC)c(OC)cc2cc1C#N	none (no result: HCV inhibitor)
COc1cc(OC)c(OC)cc1CN1CCCC(n2cc(C(=O)N3CCCCC3)nn2)C1 (stereo not drawn)	none (no result: HCV inhibitor)
COc1ccc(C(=O)CC(c2ccc(OC)c(OC)c2)c2c(O)c3ccccc3oc2=O)cc1OC (stereo not drawn)	none (no result: HCV inhibitor)
CS(=O)(=O)Cc1cc(Sc2ccccc2)nc(-c2ccncc2)n1	HCV inhibitor 3.16µM
CCOc1ccc(/C=N/NC(=O)c2ccccc2C)cc1CN1CC2CC(C1)c1cccc(=O)n1C2 (stereo not drawn)	HCV inhibitor inconclusive
COc1cccc(NC(=O)COC(=O)CCC2CCCC2)c1	none
O=C(Nc1cccc(C(=O)N2CCCC2)c1)C1CCC1	HCV inhibitor 0.56µM
Cc1ccccc1Nc1cc2ccccc2c(=O)[nH]1	VACV Venus inh 10µM (no result: Vaccinia mCherry)
CN(c1ccc(OCC(=O)N2CCN(c3ccc(F)cc3)CC2)cc1)S(=O)(=O)c1cccs1	HCV inhibitor 3.5µM

Compound activity: PubChem BioAssay, National Center for Advancing Translational Sciences (NCATS)
